MPTP block – mitochondrial permeability transition pore inhibitors, primary screen, biochemical, isolated mouse mitochondria, absorbance; AID 602449, 2012; Ca2+ swelling absorbance, 30 min; 1.4% of 360,000 active; inhibition, % at 10 µM;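 active = inhibition of 50% or more, scaled per plate between neutral and stimulator controls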;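 note: 0% = DMSO wells given calcium and 100% = 1 mM EGTA wells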
CSC inhib – cancer stem cell viability inhibitors, primary screen, luminescence. 1.1% of 300,000 active. inhibition, % at 7.5 µM. cancer stem cell-like cells viability; in the data active = inhibition above about 75%; tested in HMLE shEcad cells
GRIN3A LBD mod – binders of NR3A ligand-binding domain, primary screen, biophysical, differential scanning fluorimetry, uHTS. Glutamate receptor ionotropic, NMDA 3A (GRIN3A) ligand-binding domain. NR3A LBD differential scanning fluorimetry, Tm shift; 0% = protein alone, 100% = glycine-bound protein. Tm shift relative to glycine control, % at 25 µM. 2.5% of 340,000 active. AID 1259313, 2017;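 active = melting temperature shift of at least 10% of the positive control shift, at one fixed dose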
Beta cell apopt – inhibitors of cytokine-induced beta cell apoptosis, primary screen, luminescence | INS-1E cytokine-induced death, ATP luminescence, 48 h; percent of positive-control rescue, neutral wells zero | protection from apoptosis, % (concentration not given with the values) | 0.8% of 300,000 active | AID 435005, 2010;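 active = Every replicate reaches about 75%, or at least half do and their mean reaches it too, limit read from the data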;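 note: 0% = cytokine-treated negative control wells and 100% = positive control rescue; higher means more ATP so stronger rescue from cytokine killing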
Mdm2-MdmX inh – inhibitors of human Mdm2-MdmX association, primary screen, cell-based, luminescence, split luciferase, SaOS-2, uHTS. Protein Mdm4 (Homo sapiens) + E3 ubiquitin-protein ligase Mdm2 (Homo sapiens), …. 3% of 330,000 active. SaOS-2 split-luciferase Mdm2/MdmX complementation. inhibition, % at 8 µM;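 active = inhibition of at least 50% at 8 µM in the primary screen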
Target sequence (O15151 whole entry, looked up): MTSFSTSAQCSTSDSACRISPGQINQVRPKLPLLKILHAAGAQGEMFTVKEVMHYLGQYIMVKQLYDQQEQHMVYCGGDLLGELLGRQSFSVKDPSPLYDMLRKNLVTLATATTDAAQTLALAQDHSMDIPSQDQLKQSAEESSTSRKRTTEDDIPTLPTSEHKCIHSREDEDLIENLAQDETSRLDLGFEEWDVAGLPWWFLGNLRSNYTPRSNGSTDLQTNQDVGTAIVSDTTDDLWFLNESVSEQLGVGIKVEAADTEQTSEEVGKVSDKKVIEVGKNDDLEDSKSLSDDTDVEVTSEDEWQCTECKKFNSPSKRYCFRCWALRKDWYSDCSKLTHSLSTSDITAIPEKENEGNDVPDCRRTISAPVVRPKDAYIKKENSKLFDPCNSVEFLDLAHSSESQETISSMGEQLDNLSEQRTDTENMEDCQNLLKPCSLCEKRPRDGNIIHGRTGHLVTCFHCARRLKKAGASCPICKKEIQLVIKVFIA
Target sequence (Q00987 whole entry, looked up): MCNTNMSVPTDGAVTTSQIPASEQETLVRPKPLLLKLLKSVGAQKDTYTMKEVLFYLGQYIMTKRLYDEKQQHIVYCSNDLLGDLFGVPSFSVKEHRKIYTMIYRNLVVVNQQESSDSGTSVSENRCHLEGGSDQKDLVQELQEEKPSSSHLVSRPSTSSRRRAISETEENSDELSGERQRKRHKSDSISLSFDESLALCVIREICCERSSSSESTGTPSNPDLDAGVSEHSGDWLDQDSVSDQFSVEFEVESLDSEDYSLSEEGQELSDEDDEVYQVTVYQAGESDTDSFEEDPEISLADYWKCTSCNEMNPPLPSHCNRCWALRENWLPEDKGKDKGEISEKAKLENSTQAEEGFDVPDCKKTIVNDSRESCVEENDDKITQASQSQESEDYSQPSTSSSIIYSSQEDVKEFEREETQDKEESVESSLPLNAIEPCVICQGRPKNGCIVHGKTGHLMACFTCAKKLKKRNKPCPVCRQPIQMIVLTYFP
Gli-Sufu antag – Gli-Sufu pathway antagonists, primary screen, luciferase luminescence, Sufu-KO-LIGHT cells, uHTS; Sufu-KO-LIGHT fibroblasts, Gli luciferase reporter luminescence; inhibition, % at 5 µM; 0.74% of 340,000 active;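 active = inhibition above about 55%, limit read from the data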;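 note: 0% = DMSO-treated cells and 100% = wells with medium but no cells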
Mdm2 MdmX conf – Mdm2-MdmX complex disruptors, retested hits, confirmation, luminescence, single concentration. AID 489028, 2010. 55% of 10,000 active. Mdm2-MdmX binding, luminescent assay. inhibition, % at 8 µM. shares compounds with Mdm2-MdmX inh; in the data active = inhibition above about 40%
FLuc counter – full-length luciferase signal inhibition, confirmation, counter-screen for Mdm2/MdmX interaction inhibitor project, cell-based, single concentration, SaOS-2; inhibition, % at 8 µM; shares compounds with Mdm2-MdmX inh; 77% of 6,200 active; SaOS-2 full-length luciferase counterscreen, luminescence;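 active = mean inhibition at 8 µM reaching about 37%, which flags the compound as non-specific, limit read from the data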;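 note: p53-null SaOS-2 cells with luciferase driven by a doxycycline-inducible promoter; compound on cells about two nights before reading with doxycycline added after day one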
Active calls of the source: *; ? = inconclusive; · = not tested or not shown. Sampled rows, rich in hits. Any-hit rate of the full collection: about 6.6%.

SMILES | MPTP block | CSC inhib | GRIN3A LBD mod | Beta cell apopt | Mdm2-MdmX inh | Gli-Sufu antag | Mdm2 MdmX conf | FLuc counter
COc1ccc(CN2C(=O)/C(=C/c3ccncc3)SC2=S)cc1 | 9 | 23 | 1 | -33 | 75* | 5 | 76* | 39*
CCOC(=O)CS(=O)(=O)c1nc(-c2ccc(F)cc2)cc(C(F)(F)F)n1 | -1 | 99* | 1 | · | 100* | -6 | 98* | 51*
CCc1cc(C)cc(OCCOc2ccccc2/C=N/NC(C)=O)c1 | 0 | 41 | 2 | 1 | 26 | 4 | · | ·
O=C(CCCl)Nc1nc2c(s1)CCc1ccccc1-2 | 1 | 47 | -5 | 18 | 68* | 1 | 62* | 25
O=C(COc1ccc(Cl)cc1Cl)NCCN1CCCC1 | -1 | · | · | · | · | · | · | ·
COc1ccc(/C=C2\COc3ccccc3C2=O)c(OC)c1 | 0 | 60 | -2 | 4 | 59* | -11 | 34 | 76*
CSc1cccc(NC(N)=O)c1 | 2 | 8 | -1 | 2 | 18 | 3 | · | ·
Cc1ccn(CCNC(=O)C2CCC(=O)N(CCc3ccc(Cl)cc3)C2)n1 (stereo not given) | -2 | -11 | 1 | -2 | -3 | -2 | · | ·
CCCCNc1ncnc2c1cnn2-c1ccccc1 | -5 | -14 | 0 | 5 | -34 | 7 | · | ·
C#CC[N+](C)(C)CCCCCCCCC | 1 | 42 | 0 | 0 | 51* | 25 | 49* | 74*
COC(=O)[C@H]1C[C@H]2[C@@H]3CC[C@H]4C[C@@H](OC)CC[C@]4(C)[C@H]3CC[C@]2(C)[C@@]2(CCCO2)O1 | 2 | · | -1 | · | -16 | -9 | · | ·
Cc1cc(C(=O)COC(=O)Cc2ccc(Br)cc2)c(C)n1C | 0 | · | 1 | -6 | 6 | 4 | · | ·
Cc1cc(NC(=O)CC2CCCC2)n(-c2nc3ccccc3[nH]2)n1 | -1 | 31 | -7 | 21 | 57* | 7 | 11 | ·
c1ccc(OCCOCCN2CCN(C(c3ccccc3)c3ccccc3)CC2)cc1 | 1 | 1 | -1 | 1 | 52* | · | 15 | ·
Cc1ccc(S(=O)(=O)Nn2c(O)c(C=C3N=c4ccccc4=N3)sc2=S)cc1 | 5 | 21 | 7 | 0 | -12 | -5 | · | ·
C(=N\Nc1nc2ccccc2[nH]1)/c1ccccn1 | -2 | · | -4 | · | · | 7 | · | ·
CCOC(=O)c1c(-c2ccc(F)cc2)csc1NC(=O)C1CCCO1 (stereo not given) | 2 | 50 | -1 | -1 | 1 | -2 | · | ·
COc1ccc(C(CCNC(C)c2ccccc2)c2ccc(F)cc2)cc1 (stereo not given) | 7 | 11 | -2 | 21 | 73* | 26 | 32 | ·
Cc1cccc(C)c1OCc1cc(C(=O)N(Cc2c(C)nn(C)c2C)C2CC2)no1 | 4 | 2 | -4 | 36 | 9 | 44 | · | ·
CCN(CC)C(=O)[C@H]1CC(CC(=O)NCC23CC4CC(CC(C4)C2)C3)C(=O)N2CCc3c([nH]c4ccccc34)[C@]12C (stereo not given in full) | -1 | · | 0 | · | 69* | 2 | 23 | ·
CCNc1nc(C)c2cc(Br)c(=O)n(CC)c2n1 | 2 | 43 | 0 | 19 | 73* | 6 | 44* | 46*
C(=N\Nc1nc(-c2ccccn2)nc2ccccc12)/c1ccccc1 | · | 83* | · | 92* | 80* | · | 89* | 26
COc1cc(C(=O)NCCC(C)C)ccc1OCc1ccc(Cl)cc1Cl | 32 | -15 | -2 | 18 | 18 | 10 | · | ·
CCn1cc([N+](=O)[O-])c(C(=O)N2N=C(c3cccc4ccccc34)CC2c2ccccc2O)n1 (stereo not given) | -13 | 4 | 1 | 1 | 52* | 6 | 41* | 75*
COc1cc(-c2nnc(SCC(=O)N(Cc3ccccc3)C(C)(C)C)o2)cc(OC)c1OC | 1 | 71 | 1 | 11 | 51* | 33 | 42* | 91*
SMILES | MPTP block | CSC inhib | GRIN3A LBD mod | Beta cell apopt | Mdm2-MdmX inh | Gli-Sufu antag | Mdm2 MdmX conf | FLuc counter
COc1ccccc1C/C(N)=N/OC(=O)c1cccc([N+](=O)[O-])c1C | 0 | -3 | 1 | 12 | 57* | -6 | 36 | 102*
O=C(CCNC(=O)OCC1c2ccccc2-c2ccccc21)NOCc1ccccc1 | -2 | · | -2 | · | 24 | -4 | · | ·
CC(=O)c1nn(-c2cccc(Br)c2)cc1C(=O)c1ccc(Cl)cc1 | 4 | 1 | -120 | 7 | 53* | 11 | 14 | ·
COc1ccccc1NC(=O)c1ccc2nc(C)c(C)nc2c1 | 0 | -2 | -1 | 1 | 10 | -9 | · | ·
CN(C)/C=C/C(=O)c1ccc2noc(-c3ccccc3)c2c1 | 0 | 2 | 0 | -14 | 51* | 2 | 34 | ·
COc1ccc(CCC(=O)N2c3ccccc3N=C(c3ccc4c(c3)OCO4)C2C(=O)NCc2ccccc2)cc1 (stereo not given) | 0 | · | · | · | · | · | · | ·
CN(C)CCCN(C(=O)c1ccc2ccccc2c1)c1nc2cc3c(cc2s1)OCO3 | 0 | 5 | -2 | -20 | 77* | 35 | 46* | 61*
c1ccc(Oc2cccc(OCCCCN3CCCC3)c2)cc1 | 2 | 59 | 0 | 5 | 7 | 19 | · | ·
Cc1cc(C(=O)N/N=C2\CCCc3ccccc32)c(C)o1 | 2 | -1 | 0 | -5 | -18 | -33 | · | ·
CCOC(=O)N1CCN(Cc2nc3ccc([N+](=O)[O-])cc3c(=O)n2-c2ccccc2F)CC1 | -1 | 15 | 3 | 1 | 52* | 5 | 41* | 75*
COc1cccc(/C=N/NC(=O)c2ccc(-c3ccccc3)cc2)c1O | 6 | ? | 26* | 107* | 76* | 34 | 77* | 23
COc1ccc(C(=O)N[C@H](C(=O)NCCc2ccc3c(c2)OCCO3)C(C)C)cc1 | -1 | -4 | -1 | -1 | 12 | -5 | · | ·
COc1ccc(NC(=O)C2(c3ccc(NC(=O)c4ccc(OC)c(OC)c4)cc3)CCCC2)cc1 | 1 | 2 | -6 | -2 | 55* | -5 | 21 | ·
